# Reference: the supplement of paper PMC8728848
# About 410 targets per protein were measured; listed, in parts, are those with the strongest signals and a random draw of the rest.
# Legend:
# Assay in all cases: glycan array binding signal (z-score within array); higher = stronger binding
# Conditions in all cases: glycan notation: IUPAC condensed, linker removed
# [1] = target: Fuc(a1-2)Gal(b1-3)GalNAc(a1-3)[Fuc(a1-2)]Gal(b1-4)GlcNAc
# In short: (§1)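 The binding signal is a Z-score computed within each array and averaged over linkers. Arrays of the same protein sequence at different concentrations or buffers were also averaged together. Data originate from 3228 arrays in the Consortium for Functional Glycomics database, kept only where the protein sequence was available.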
# [2] = target: Fuc(a1-2)Gal(b1-3)GalNAc(b1-3)Gal(a1-4)Gal(b1-4)Glc
# In short: as §1
# [3] = target: Fuc(a1-2)Gal(b1-3)GlcNAc(b1-3)[Neu5Ac(a2-6)Gal(b1-4)GlcNAc(b1-6)]Gal(b1-4)Glc
# In short: as §1
# [4] = target: Fuc(a1-2)Gal(b1-4)GlcNAc(b1-3)Gal(b1-4)GlcNAc(b1-2)Man(a1-3)[Fuc(a1-2)Gal(b1-4)GlcNAc(b1-3)Gal(b1-4)GlcNAc(b1-2)Man(a1-6)]Man(b1-4)GlcNAc(b1-4)GlcNAc
# In short: as §1
# [5] = target: Fuc(a1-2)Gal(b1-4)GlcNAc(b1-6)GalNAc
# In short: as §1
# [6] = target: Fuc(a1-2)[Gal(a1-3)]Gal(b1-4)GlcNAc(b1-3)GalNAc
# In short: as §1
# [7] = target: Fuc(a1-2)[Gal(a1-3)]Gal(b1-4)GlcNAc(b1-3)[Fuc(a1-2)[Gal(a1-3)]Gal(b1-4)GlcNAc(b1-6)]GalNAc
# In short: as §1
# [8] = target: Fuc(a1-2)[GalNAc(a1-3)]Gal(b1-3)GlcNAc(b1-2)Man(a1-3)[Fuc(a1-2)[GalNAc(a1-3)]Gal(b1-3)GlcNAc(b1-2)Man(a1-6)]Man(b1-4)GlcNAc(b1-4)[Fuc(a1-6)]GlcNAc
# In short: as §1
# [9] = target: Fuc(a1-2)[GalNAc(a1-3)]Gal(b1-4)GlcNAc(b1-3)GalNAc
# In short: as §1
# [10] = target: Fuc(a1-2)[GalNAc(a1-3)]Gal(b1-4)[Fuc(a1-3)]GlcNAc
# In short: as §1
# [11] = target: Fuc(a1-3)[Gal(b1-4)]GlcNAc(b1-2)Man(a1-3)[Fuc(a1-3)[Gal(b1-4)]GlcNAc(b1-2)Man(a1-6)]Man(b1-4)GlcNAc(b1-4)[Fuc(a1-6)]GlcNAc
# In short: as §1
# [12] = target: Fuc(a1-3)[Gal(b1-4)]GlcNAc(b1-6)[Gal(b1-3)GlcNAc(b1-3)]Gal(b1-4)Glc
# In short: as §1
# [13] = target: Fuc(a1-3)[GalNAc(b1-4)]GlcNAc6S
# In short: as §1
# [14] = target: Gal(b1-3)[Fuc(a1-4)]GlcNAc(b1-2)Man
# In short: as §1
# [15] = target: Gal(b1-3)[Neu5Ac(a2-6)]GalNAc
# In short: as §1
# [16] = target: Gal(b1-3)[Neu5Ac(b2-6)]GalNAc
# In short: as §1
# [17] = target: Gal(b1-4)GlcNAc(b1-2)Man(a1-3)[GlcNAc(b1-4)][Gal(b1-4)GlcNAc(b1-2)Man(a1-6)]Man(b1-4)GlcNAc(b1-4)GlcNAc
# In short: as §1
# [18] = target: Gal(b1-4)GlcNAc(b1-2)[Gal(b1-4)GlcNAc(b1-6)]Man(a1-6)[Gal(b1-4)GlcNAc(b1-2)Man(a1-3)]Man(b1-4)GlcNAc(b1-4)[Fuc(a1-6)]GlcNAc
# In short: as §1
# [19] = target: Gal(b1-4)GlcNAc(b1-3)Gal(b1-4)GlcNAc(b1-2)[Gal(b1-4)GlcNAc(b1-3)Gal(b1-4)GlcNAc(b1-6)]Man(a1-6)[Gal(b1-4)GlcNAc(b1-3)Gal(b1-4)GlcNAc(b1-2)Man(a1-3)]Man(b1-4)GlcNAc(b1-4)GlcNAc
# In short: as §1
# [20] = target: Gal(b1-4)GlcNAc(b1-3)Gal(b1-4)GlcNAc(b1-3)Gal(b1-4)GlcNAc(b1-3)Gal(b1-4)GlcNAc(b1-3)Gal(b1-4)GlcNAc(b1-3)Gal(b1-4)GlcNAc(b1-2)Man(a1-3)[Gal(b1-4)GlcNAc(b1-3)Gal(b1-4)GlcNAc(b1-3)Gal(b1-4)GlcNAc(b1-3)Gal(b1-4)GlcNAc(b1-3)Gal(b1-4)GlcNAc(b1-3)Gal(b1-4)GlcNAc(b1-2)Man(a1-6)]Man(b1-4)GlcNAc(b1-4)GlcNAc
# In short: as §1
# [21] = target: Gal(b1-4)GlcNAc(b1-3)Gal(b1-4)GlcNAc(b1-3)[Gal(b1-4)GlcNAc(b1-3)Gal(b1-4)GlcNAc(b1-6)]GalNAc
# In short: as §1
# [22] = target: Gal(b1-4)GlcNAc(b1-3)Gal(b1-4)[Fuc(a1-3)]GlcNAc(b1-3)Gal(b1-4)[Fuc(a1-3)]GlcNAc
# In short: as §1
# [23] = target: Gal(b1-4)GlcNAc(b1-3)[GlcNAc(b1-6)]Gal(b1-4)GlcNAc
# In short: as §1
# Gal3S(b1-3)GalNAc = target: Gal3S(b1-3)GalNAc
# In short: as §1
# [24] = target: Gal3S(b1-4)[Fuc(a1-3)]GlcNAc
# In short: as §1
# GalNAc(b1-6)GalNAc = target: GalNAc(b1-6)GalNAc
# In short: as §1
# [25] = target: GlcNAc(a1-4)Gal(b1-4)GalNAc
# In short: as §1
# [26] = target: GlcNAc(a1-4)Gal(b1-4)GlcNAc(b1-3)Gal(b1-4)GlcNAc
# In short: as §1
# [27] = target: GlcNAc(a1-4)Gal(b1-4)GlcNAc(b1-3)Gal(b1-4)GlcNAc(b1-3)Gal(b1-4)GlcNAc
# In short: as §1
# [28] = target: GlcNAc(a1-4)Gal(b1-4)GlcNAc(b1-3)Gal(b1-4)[Fuc(a1-3)]GlcNAc(b1-3)Gal(b1-4)[Fuc(a1-3)]GlcNAc
# In short: as §1
binder,measurement,setting,value
ClecSol-Fc (Cryptosporidium parvum) (protein) CPEGWISNGEKTRCFKLVTFDRPRTFSHGFKACNDLGGTEVETRRRNGSKETNEYPVTLASVYKLSDEEAIRRTLVEQGDIHKTANGCFVGLRKYAFFRYPPGWYWIDSGSPVSVRDSEINWTSSYNASWLLRFKFPFEKCGFFDIGGLGRRPCWLIDSELSCAVCGTVAYDSGGLNPNKYSELIKQTDEIISKEPKLDLPGYNNLNCTDAWENNLSVGLCQNVSNILDSAWSSYQSSLNFPSINFNWKEDSTNEGGDQVYHNSYLDLPRYKQKKTFYWDQDPGTIPALSDEMKLIGLSAQPTYHPLDRSSSGSFESDSTESGRANEERNDTLEEMIYKQSSDSIEDILVPVTKPIFSDYSSIGRNSGVEEVYSSNVSTISSKGVVFPNTTTSSDNDFTKNNPANSSKHTSTSTTTNTTTTTTRTTTTTTTTTTTTTTTTTTTTETTTTKKSTTATKNTTTT,glycan array binding signal (z-score),[1],0.031
same,glycan array binding signal (z-score),[2],-0.029
same,glycan array binding signal (z-score),[3],-0.161
same,glycan array binding signal (z-score),[4],-0.154
same,glycan array binding signal (z-score),[5],0.51
same,glycan array binding signal (z-score),[6],0.003
same,glycan array binding signal (z-score),[7],0.705
same,glycan array binding signal (z-score),[8],-0.242
same,glycan array binding signal (z-score),[9],-0.169
same,glycan array binding signal (z-score),[10],-0.281
same,glycan array binding signal (z-score),[11],0.593
same,glycan array binding signal (z-score),[12],0.068
same,glycan array binding signal (z-score),[13],-0.242
same,glycan array binding signal (z-score),[14],-0.208
same,glycan array binding signal (z-score),[15],-0.235
same,glycan array binding signal (z-score),[16],-0.149
same,glycan array binding signal (z-score),[17],-0.166
same,glycan array binding signal (z-score),[18],-0.266
same,glycan array binding signal (z-score),[19],0.543
same,glycan array binding signal (z-score),[20],-0.15
same,glycan array binding signal (z-score),[21],-0.114
same,glycan array binding signal (z-score),[22],-0.22
same,glycan array binding signal (z-score),[23],-0.01
same,glycan array binding signal (z-score),Gal3S(b1-3)GalNAc,-0.101
same,glycan array binding signal (z-score),[24],0.021
same,glycan array binding signal (z-score),GalNAc(b1-6)GalNAc,-0.238
same,glycan array binding signal (z-score),[25],18.7
same,glycan array binding signal (z-score),[26],2.11
same,glycan array binding signal (z-score),[27],1.61
same,glycan array binding signal (z-score),[28],0.617
